PubChem BioAssay (Tox21)
Unmarked numbers belong to inactive results. The source made the active and inactive calls. The call rests on the fitted dose curve; in most records, active means well fitted inhibition curve with a large enough effect in the repeat runs (not every such curve was filed as active); inconclusive means weak or mixed curves; inactive means flat fitted curve, though single readings scatter.

Molecular target: Thyrotropin-releasing hormone receptor (Homo sapiens) (UniProt P34981)
Experiment: qHTS assay to identify small molecule antagonists of the thyrotropin-releasing hormone receptor (TRHR) signaling pathway (AID 1346877)
Conditions: TRHR-HEK293, TRH-induced calcium fluorescence, antagonist mode; series mostly up to 51.3 µM
Outline: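 Human TRHR in HEK293 cells; inhibition of the intracellular calcium rise triggered by 1 nM TRH was followed by fluorescence over 3 min. Compounds were run at 15 concentrations, three replicates each.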
On the % scale 0 is the no-effect control and ±100 the full control effect.

Chain of Thyrotropin-releasing hormone receptor (Homo sapiens) (P34981 whole entry, looked up): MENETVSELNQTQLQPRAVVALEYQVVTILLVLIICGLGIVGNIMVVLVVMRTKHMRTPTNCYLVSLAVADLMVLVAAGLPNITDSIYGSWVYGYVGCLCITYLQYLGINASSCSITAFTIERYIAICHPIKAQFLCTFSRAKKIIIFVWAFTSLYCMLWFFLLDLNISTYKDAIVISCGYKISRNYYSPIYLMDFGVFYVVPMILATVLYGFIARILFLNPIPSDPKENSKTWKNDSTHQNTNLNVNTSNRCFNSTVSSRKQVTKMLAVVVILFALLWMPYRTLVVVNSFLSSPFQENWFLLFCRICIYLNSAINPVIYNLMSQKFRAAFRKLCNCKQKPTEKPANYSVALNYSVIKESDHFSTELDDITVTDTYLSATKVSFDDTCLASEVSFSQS

Row | Structure (SMILES) | outcome | activity, negative = inhibition
1 | CCCC(C)C(=O)OCC (stereo not drawn) | inactive | –
2 | C[C@H]1C[C@H]2[C@@H]3CCC4=CC(=O)C=C[C@]4(C)[C@H]3C(=O)C[C@]2(C)[C@@]1(O)C(=O)CO | inactive | –
3 | CC[N+](C)(CC)CCOC(=O)C1c2ccccc2Oc2ccccc21 | inactive | –
4 | CO/N=C(\C(=O)N[C@@H]1C(=O)N2C(C(=O)O)=C(CSc3nc(=O)c(O)nn3C)CS[C@H]12)c1csc(N)n1 | inactive | –
5 | CC(=O)N[C@H]1[C@H]([C@H](O)[C@H](O)CO)OC(C(=O)O)=C[C@@H]1N=C(N)N | inactive | –
6 | CCOc1ccc2nc(S(N)(=O)=O)sc2c1 | inactive | –
7 | O=S(=O)(O)c1cccc2c(S(=O)(=O)O)cccc12 | inactive | –
8 | CNCC(O)c1ccc(O)c(O)c1 (stereo not drawn) | inactive | –
9 | Nc1ccccn1 | inactive | –
10 | O=C(O)CC(C(=O)O)S(=O)(=O)O (stereo not drawn) | inactive | –
11 | CC(=O)C1CCCCC1=O (stereo not drawn) | inactive | –
12 | CO[C@@]1(NC(=O)C(C(=O)O)c2ccc(O)cc2)C(=O)N2C(C(=O)O)=C(CSc3nnnn3C)CO[C@@H]21 (stereo partly drawn) | inactive | –
13 | O=S(=O)(O)c1cccc2ccccc12 | inactive | –
14 | CN(C)C(=O)Oc1cccc([N+](C)(C)C)c1 | inactive | –
15 | CCN[C@@H]1C[C@H](N)[C@@H](OC2OC(CN)=CCC2N)[C@H](O)[C@H]1O[C@H]1OC[C@](C)(O)[C@H](NC)[C@H]1O (stereo partly drawn) | – | 0.737% [at 0.194 µM]
16 | O=C(O)CNC(=O)c1ccc(CO)o1 | inactive | –
17 | CC(C)(C)C(=O)Oc1ccc(S(=O)(=O)Nc2ccccc2C(=O)NCC(=O)O)cc1 | inactive | –
18 | CN(C)CCN(C)CCN(C)C | inactive | –
